The results in this text go back to PubChem BioAssay (NCI).

The panel holds about 83,000 compounds, 20% with a hit somewhere; the sample as a whole holds those more often.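 Note: values are percent growth. 100 is the growth of untreated cells, values between 100 and 0 indicate rising inhibition; between -100 and 0 indicates cell death.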 Calls of active or inactive are those of the source. Rule for the calls: active = growth percent below 10; inactive = the rest.

One assay relates to IGROV1 ovarian. Nature of the assay: NCI-60 one-dose screen, 48 h (100 = growth as untreated, 0 = no growth, -100 = all killed). As to conditions: 10 µM unless noted.
Regarding `CCn1cc(C(=O)O)c(=O)c2cc(F)c(N3CCN(CC(=O)Nc4ccccc4)C(C)C3)c(F)c21` (configuration not stated), the growth is 103% (inactive). As to `c1cc(OCCN2CCCCC2)ccc1CNc1ccc2nc(CCC3CCCCC3)[nH]c2c1`, the growth is 42.3% (inactive).

For `Cc1ccc(OCCOCCOCCOc2ccc(C)n(O)c2=S)c(=S)n1O`, the growth is 72% (inactive).

In the case of `Cn1cc(-c2csc(-c3cn(CCCN4CCOCC4)c4ccc(F)cc34)n2)c2cccnc21`, the growth was 76.3% (inactive). For the compound `O=C1c2cccnc2C(=O)c2c1c(C(=O)OCCc1ccccn1)c1ccccn21`, the growth is -0.716% (active). The same measure, in the same setting: then `C#CCOc1cccc(Nc2ncnc3c2ncn3C2CCN(C(=O)CCl)C2)c1` (configuration not stated), with -58.3% (active); and `O=C(Cn1nc(-c2cccc3ccccc23)ccc1=O)NCc1cccc(Cl)c1`, with 47.2% [50 µM] (inactive); and `CC1(C)CC[C@]23CC[C@]4(C)[C@H](CC[C@@H]5[C@@]6(C)C/C(=C/O)C(=O)C(C)(C)[C@@H]6CC[C@]54C)[C@H]2[C@H]1OC3`, with 106% (inactive).

On to `Clc1ccc(-c2cc(-c3ccccc3)nc(N3CCN(CCCNc4ccnc5cc(Cl)ccc45)CC3)n2)cc1`, for which the growth is -62.4% (active). As for `CN(C)c1ccc(CNCCO)cc1`, the growth was 107% (inactive). `COC(=O)Cn1c2c(c3c(OC)cccc31)C(=O)c1ccccc1-2`: the growth is 110% (inactive). As to `O=C(/C=C/c1ccccc1)c1ccc(-n2cc(CN3CCN(c4cc5c(cc4F)c(=O)c(C(=O)O)cn5C4CC4)CC3)nn2)cc1`, the growth was 84% (inactive). For `Cc1nc(N/N=C/c2cn(-c3ccccc3)nc2-c2cc3ccccc3oc2=O)sc1N=Nc1ccccc1`, the growth is 89.1% (inactive). Regarding `Oc1c(CN2CCC(N3CCOCC3)CC2)cc(Cc2cc(CN3CCC(N4CCOCC4)CC3)c(O)c3ncccc23)c2cccnc12`, the growth was 25% (inactive). On to `N#Cc1nn(-c2cc(=O)[nH]c3ccc(Br)cc23)c(N)c1C#N`, for which the growth was 90.5% (inactive).

For the compound `CCCCO[C@@H]1C=C2[C@H]3CC(C)(C)C(=O)C[C@]3(C(=O)O[C@@H]3O[C@H](CO[C@@H]4O[C@H](CO)[C@@H](OC5OC(C)C(O)C(O)C5O)[C@H](O)[C@H]4O)[C@@H](O)[C@H](O)[C@H]3O)CC[C@@]2(C)[C@]2(C)CC[C@H]3C(C)(C)C(=O)CC[C@]3(C)[C@@H]12` (some centres not stated), the growth is 69.1% (inactive). Consider `CC(=O)c1sc(-c2ccc(F)cc2)cc1O`, for which the growth was 115% (inactive). For the compound `CC(=O)c1ccc(-n2cc(CN3CCN(c4cc5c(cc4F)c(=O)c(C(=O)O)cn5C4CC4)CC3)nn2)cc1`, the growth is 75.3% (inactive).

For the compound `COc1ccc(CN2C(=O)OC(C)(COC(C)=O)C2=O)cc1` (configuration not stated), the growth was 107% (inactive). With `O=C1CCCC1[n+]1ccccc1` (configuration not stated), the growth was 101% (inactive). Turning to `CN(C)CCC(=O)C1CC1`, the growth is 92.3% (inactive). Consider `Nc1ccc(-c2ccncc2)cc1NC(=O)N1CCCC1`, for which the growth is 99.4% (inactive). For the compound `C/C(=C(\c1ccc(OCCN2CCCCCC2)cc1)c1ccc(OC(=O)c2ccccc2)cc1)c1ccc(Cl)cc1`, the growth is 46.7% (inactive). Take `C=C(C)[C@@H]1CC[C@]2(COC3CCCCO3)CC[C@]3(C)[C@H](CC[C@@H]4[C@@]5(C)C=C(C=O)C(=O)C(C)(C)[C@@H]5CC[C@]43C)[C@@H]12` (some centres not stated): the growth is -64.8% (active).

Consider `O=C1CCCCN1c1ccc(C2=NCCCN2)cc1`, for which the growth is 95.9% (inactive). On to `C=CN(C(=O)N1CCN(c2cc3c(cc2F)c(=O)c(C(=O)O)cn3C2CC2)CC1)c1nc(-c2ccc(Cl)cc2)cs1`, for which the growth is 21.4% (inactive).

Regarding `COc1ccc(Cl)cc1Nc1nc(C(F)(F)F)ccc1C(=O)N/N=C/c1ccc([N+](=O)[O-])cc1`, the growth was -0.273% (active).

The subject of another assay is OVCAR-3 ovarian. The assay is described as above. As to conditions: 10 µM unless noted.
Consider `COC1C(O)CC(OC2CC(OC3CC(O[C@@H]4C(=O)c5c(cc6cc(OC7CC(OC8CC(O)C(O)C(C)O8)C(O)C(C)O7)c(C)c(O)c6c5O)CC4[C@H](OC)C(=O)C(C)=O)OC(C)C3O)OC(C)C2O)OC1C` (some centres not stated), for which the growth is 6.3% (active). For the compound `Clc1ccc(-c2cc(-c3ccccc3)nc(N3CCN(CCCNc4ccnc5cc(Cl)ccc45)CC3)n2)cc1`, the growth is -47.9% (active).

Regarding `Nc1nc(C(=O)N/N=C/c2ccc(F)cc2)nn1-c1ccc(S(N)(=O)=O)cc1`, the growth is 102% (inactive). Regarding `Nc1c(Br)cc2c(c1Br)Cc1cc([N+](=O)[O-])ccc1-2`, the growth is 111% (inactive). Same read-out and setting: with `Cc1cc2oc(/C=C/c3ccccc3)cc(=O)c2c(C)c1Cl` the figure was 108% (inactive); with `Oc1c(CN2CCC(N3CCOCC3)CC2)cc(Cc2cc(CN3CCC(N4CCOCC4)CC3)c(O)c3ncccc23)c2cccnc12`, 19.6% (inactive). Same read-out and setting: with `CC(=O)c1c(Nc2cccc(F)c2)[nH]c2c(Cl)cc(Cl)c(Cl)c2c1=O` the figure was 14.8% (inactive); with `O=c1cc(CP(=O)(O)O)c2cc(O)c(-c3ccccc3)cc2o1`, 108% (inactive). With `Nc1ccc(-c2ccncc2)cc1NC(=O)N1CCCC1`, the growth was 99.3% (inactive).

Consider `O=c1oc2c(cnc3ccccc32)cc1-c1cccc(Cl)c1`, for which the growth was 112% (inactive).

With `Nc1cccc(-c2ccc(COc3ccc(CC4SC(=O)NC4=O)cc3)cc2)c1` (configuration not stated), the growth is 49.9% (inactive). For `Cc1cc(=O)oc2cc(Oc3nc(Br)cn4c(Br)cnc34)ccc12`, the growth was 56.7% (inactive). For `Cc1ccccc1N1CCN(C(=S)c2ccccc2)CC1`, the growth was 108% (inactive).

Consider `O=C(Nc1nc(Cl)nc(Nc2ccc(N3CCOCC3=O)cc2)n1)c1ccc(Cl)s1`, for which the growth is 102% (inactive). Regarding `COCCOC(C)C(/C=N/NC(N)=S)=N/NC(N)=S` (configuration not stated), the growth was 13.9% (inactive).
